# Like-named read-outs stand apart in the source and are kept apart here.
# What was measured:
# GRK2 = tested on: T1, GRK2; settings: concentration: 1 μM, replicates: in singlicate; n = 1
# T1 construct: gene ADRBK1
# GRK3 = tested on: T2, GRK3; settings: concentration: 1 μM, replicates: in singlicate; n = 1
# T2 construct: gene ADRBK2
# GRK4 = settings: concentration: 1 μM, replicates: in singlicate; n = 1
# GRK7 = settings: concentration: 1 μM, replicates: in singlicate; n = 1
# GSK3A = settings: concentration: 1 μM, replicates: in singlicate; n = 1
# GSK3B = settings: n = 1
# HASPIN = tested on: T3, HASPIN; settings: concentration: 1 μM, replicates: in singlicate; n = 1
# T3 construct: gene GSG2
# HCK = settings: concentration: 1 μM, replicates: in singlicate; n = 1
# HIPK1 = settings: concentration: 1 μM, replicates: in singlicate; n = 1
# HIPK2 = settings: concentration: 1 μM, replicates: in singlicate; n = 1
# HIPK3 = settings: concentration: 1 μM, replicates: in singlicate; n = 1
# HIPK4 = settings: concentration: 1 μM, replicates: in singlicate; n = 1
# HPK1 = settings: concentration: 1 μM, replicates: in singlicate; n = 1
# HUNK = settings: concentration: 1 μM, replicates: in singlicate; n = 1
# ICK = settings: concentration: 1 μM, replicates: in singlicate; n = 1
# IGF1R = settings: concentration: 1 μM, replicates: in singlicate; n = 1
# IKK-alpha = tested on: T4, IKK-alpha; settings: concentration: 1 μM, replicates: in singlicate; n = 1
# T4 construct: gene CHUK
# IKK-beta = tested on: T5, IKK-beta; settings: concentration: 1 μM, replicates: in singlicate; n = 1
# T5 construct: gene IKBKB
# IKK-epsilon = tested on: T6, IKK-epsilon; settings: concentration: 1 μM, replicates: in singlicate; n = 1
# T6 construct: gene IKBKE
# INSRR = settings: concentration: 1 μM, replicates: in singlicate; n = 1
# [1] = concentration: 1 μM, replicates: in singlicate
# 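Further: KINOMEscan kinase panel screen.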
structure (smiles),measurement,setting,value
CCS(=O)c1ccc(-c2coc3ccc(-c4nnc(C)o4)cc23)cc1 (stereo not shown),%Inh,GRK2,0%
same,%Inh,GRK3,5%
same,%Inh,GRK4,21%
same,%Inh,GRK7,19%
same,%Inh,GSK3A,91.6%
same,%Inh,GSK3B; [1],58%
same,%Inh,HASPIN,17%
same,%Inh,HCK,33%
same,%Inh,HIPK1,30%
same,%Inh,HIPK2,43%
same,%Inh,HIPK3,21%
same,%Inh,HIPK4,0%
same,%Inh,HPK1,11%
same,%Inh,HUNK,0%
same,%Inh,ICK,10%
same,%Inh,IGF1R,0%
same,%Inh,IKK-alpha,10%
same,%Inh,IKK-beta,6%
same,%Inh,IKK-epsilon,0%
same,%Inh,INSRR,0%
CCc1ccc(-c2ccc3c(c2)-c2nn(C)cc2S(=O)(=O)N3C)cc1,%Inh,GRK2,0%
same,%Inh,GRK3,0%
same,%Inh,GRK4,0%
same,%Inh,GRK7,0%
same,%Inh,GSK3A,30%
same,%Inh,GSK3B; [1],0%
same,%Inh,HASPIN,23%
same,%Inh,HCK,2%
same,%Inh,HIPK1,0%
same,%Inh,HIPK2,0%
same,%Inh,HIPK3,0%
same,%Inh,HIPK4,0%
same,%Inh,HPK1,18%
same,%Inh,HUNK,47%
same,%Inh,ICK,0%
same,%Inh,IGF1R,0%
same,%Inh,IKK-alpha,0%
same,%Inh,IKK-beta,1%
same,%Inh,IKK-epsilon,0%
same,%Inh,INSRR,0%
COc1ccc(CNC(=O)NC2CCN(c3ccnc(Nc4ccc(F)cc4)n3)C2)cc1 (stereo not shown) [GSK1379706],%Inh,GRK2,0%
same,%Inh,GRK3,51%
same,%Inh,GRK4,19%
same,%Inh,GRK7,0%
same,%Inh,GSK3A,23%
same,%Inh,GSK3B; [1],1%
same,%Inh,HASPIN,32%
same,%Inh,HCK,0%
same,%Inh,HIPK1,19%
same,%Inh,HIPK2,13%
same,%Inh,HIPK3,30%
same,%Inh,HIPK4,8%
same,%Inh,HPK1,49%
same,%Inh,HUNK,0%
same,%Inh,ICK,0%
same,%Inh,IGF1R,13%
same,%Inh,IKK-alpha,3%
same,%Inh,IKK-beta,0%
same,%Inh,IKK-epsilon,30%
same,%Inh,INSRR,0%
COc1cccc(-n2cnc3c(N)ncnc32)c1 [SKF-97416],%Inh,GRK2,0%
same,%Inh,GRK3,11%
same,%Inh,GRK4,10%
same,%Inh,GRK7,27%
same,%Inh,GSK3A,0%
same,%Inh,GSK3B; [1],35%
same,%Inh,HASPIN,0%
same,%Inh,HCK,8%
same,%Inh,HIPK1,18%
same,%Inh,HIPK2,22%
same,%Inh,HIPK3,26%
same,%Inh,HIPK4,13%
same,%Inh,HPK1,0%
same,%Inh,HUNK,16%
same,%Inh,ICK,34%
same,%Inh,IGF1R,0%
same,%Inh,IKK-alpha,50%
same,%Inh,IKK-beta,32%
same,%Inh,IKK-epsilon,0%
same,%Inh,INSRR,5%
COc1cc(Nc2nccc(N3CCC(NC(=O)C(C)c4ccc(Cl)cc4)C3)n2)cc(OC)c1OC (stereo not shown) [GSK1379757],%Inh,GRK2,0%
same,%Inh,GRK3,17%
same,%Inh,GRK4,37%
same,%Inh,GRK7,0%
same,%Inh,GSK3A,0%
same,%Inh,GSK3B; [1],0%
same,%Inh,HASPIN,21%
same,%Inh,HCK,11%
same,%Inh,HIPK1,0%
same,%Inh,HIPK2,0%
same,%Inh,HIPK3,0%
same,%Inh,HIPK4,0%
same,%Inh,HPK1,37%
same,%Inh,HUNK,16%
same,%Inh,ICK,0%
same,%Inh,IGF1R,13%
same,%Inh,IKK-alpha,0%
same,%Inh,IKK-beta,0%
same,%Inh,IKK-epsilon,23%
same,%Inh,INSRR,0%
CCn1c(-c2nonc2N)nc2ccccc21 [SB-693162/GW549034],%Inh,GRK2,0%
same,%Inh,GRK3,14%
same,%Inh,GRK4,30%
same,%Inh,GRK7,25%
same,%Inh,GSK3A,0%
same,%Inh,GSK3B; [1],37%
same,%Inh,HASPIN,0%
same,%Inh,HCK,0%
same,%Inh,HIPK1,29%
same,%Inh,HIPK2,45%
same,%Inh,HIPK3,62%
same,%Inh,HIPK4,1%
same,%Inh,HPK1,7%
same,%Inh,HUNK,36%
same,%Inh,ICK,64%
same,%Inh,IGF1R,0%
same,%Inh,IKK-alpha,23%
same,%Inh,IKK-beta,49%
same,%Inh,IKK-epsilon,29%
same,%Inh,INSRR,48%
Fc1cccc(CSc2nnc(-c3ccc4c(c3)CCO4)o2)c1,%Inh,GRK2,35%
same,%Inh,GRK3,10%
same,%Inh,GRK4,0%
same,%Inh,GRK7,19%
same,%Inh,GSK3A,64%
same,%Inh,GSK3B; 1 µM,37%
same,%Inh,HASPIN,20%
same,%Inh,HCK,1%
same,%Inh,HIPK1,18%
same,%Inh,HIPK2,30%
same,%Inh,HIPK3,6%
same,%Inh,HIPK4,0%
same,%Inh,HPK1,0%
same,%Inh,HUNK,0%
same,%Inh,ICK,0%
same,%Inh,IGF1R,13%
same,%Inh,IKK-alpha,14%
same,%Inh,IKK-beta,10%
same,%Inh,IKK-epsilon,20%
same,%Inh,INSRR,0%
COC(=O)c1c(-c2ccccc2)c2cc(C)ccc2c(=O)n1Cc1ccccc1,%Inh,GRK2,0%
same,%Inh,GRK3,0%
same,%Inh,GRK4,28%
same,%Inh,GRK7,0%
same,%Inh,GSK3A,0%
same,%Inh,GSK3B; [1],0%
same,%Inh,HASPIN,0%
same,%Inh,HCK,0%
same,%Inh,HIPK1,0%
same,%Inh,HIPK2,0%
same,%Inh,HIPK3,0%
same,%Inh,HIPK4,0%
same,%Inh,HPK1,0%
same,%Inh,HUNK,0%
same,%Inh,ICK,0%
same,%Inh,IGF1R,5%
same,%Inh,IKK-alpha,0%
same,%Inh,IKK-beta,0%
same,%Inh,IKK-epsilon,0%
same,%Inh,INSRR,1%
